Shown are actives, neighbours in structure and some others; about 28% of the full set was active somewhere.
PLK1 kinase inh: human PLK1 kinase inhibitors, primary screen, biochemical, TR-FRET | Serine/threonine-protein kinase PLK1 (Homo sapiens), P53350 | AID 619, 2007 | recombinant PLK1 kinase, TR-FRET peptide phosphorylation | 0.53% of 97,000 active | inhibition, % at 10 µM;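 active means inhibition of 50% or more in the single-concentration screen; inactive means inhibition below 50%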
CYP2C19 activ: human CYP2C19 activators, primary screen, biochemical, luminescence; Cytochrome P450 2C19 (Homo sapiens), P33261; recombinant CYP2C19, luciferin-H EGE luminescence; hits give high values; 0 = fully inhibited enzyme, 1 = untreated enzyme; activation factor at 5 µM; 96,000 tested, under 10 active;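 active means activation factor of at least 2 at 5 µM in the primary screen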
Target sequence (P33261 whole entry, looked up): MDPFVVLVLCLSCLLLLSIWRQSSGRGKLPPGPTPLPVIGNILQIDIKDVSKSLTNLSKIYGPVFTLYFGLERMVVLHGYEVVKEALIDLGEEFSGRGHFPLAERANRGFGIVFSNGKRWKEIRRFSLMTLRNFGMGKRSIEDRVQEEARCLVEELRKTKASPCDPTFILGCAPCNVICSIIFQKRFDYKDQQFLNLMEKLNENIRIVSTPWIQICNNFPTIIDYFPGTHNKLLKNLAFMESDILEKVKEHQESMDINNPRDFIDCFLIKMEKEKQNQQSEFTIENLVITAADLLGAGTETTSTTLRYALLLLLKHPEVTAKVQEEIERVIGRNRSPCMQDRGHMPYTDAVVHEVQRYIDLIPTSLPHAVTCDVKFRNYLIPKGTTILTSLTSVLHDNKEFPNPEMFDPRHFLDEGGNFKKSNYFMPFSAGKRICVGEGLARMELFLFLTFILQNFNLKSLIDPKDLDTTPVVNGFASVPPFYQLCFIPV
PLK1 PBD inh: Plk1 polo box domain binding inhibitors, primary screen, biochemical, fluorescence polarization | Serine/threonine-protein kinase PLK1 (Homo sapiens), P53350 | Plk1 PBD phosphopeptide binding | inhibition, %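 (tested at about 20 µM)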 | 0.13% of 97,000 active; in the data active means inhibition above about 34%, passing the limit was not always enough
CYP2C19 inh: blockers of cytochrome P450 2C19 activity – biochemical, luminescence, ADME assay, primary screen; CYP2C19 Supersomes, luciferin-H EGE luminescence, 30 min; 21% of 96,000 active; P33261; inhibition, % at 5 µM;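 active means CYP2C19 inhibition above a set limit at 5 µM in the primary screen, cut at about 50% in these data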
CYP2C9 inh: blockers of cytochrome P450 2C9 activity – biochemical, luminescence, ADME assay, primary screen | CYP2C9 Supersomes, luciferin-H conversion | inhibition, % at 5 µM | 20% of 96,000 active | AID 777, 2007;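 active means blocking of liver enzyme CYP2C9 beyond about 50% at 5 µM, limit read from the data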
CYP2C9 act: human CYP2C9 activators, primary screen, biochemical, luminescence; recombinant CYP2C9, luciferin-H conversion; hits give high values; factor 1 = untreated enzyme, 0 = blocked; activation factor at 5 µM; 1.4% of 96,000 active; AID 1024, 2008;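 active means activation factor of 2 or more for CYP2C9 at a 5 µM dose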
Hits are given with their value; - = inactive; . = not tested or not shown.

SMILES	PLK1 kinase inh	CYP2C19 activ	PLK1 PBD inh	CYP2C19 inh	CYP2C9 inh	CYP2C9 act
Clc1ccccc1-c1nnc2sc(-c3ccccn3)nn12	-	.	-	.	.	.
COc1ccccc1OCC(=O)NNC(=O)c1cnccn1	-	-	-	-	-	-
CCC(CC)NC(=O)Cc1ccccc1OC	-	-	-	78	-	-
CCC(=O)c1c[nH]c(C(=O)NCCc2ccccn2)c1	-	-	-	-	-	-
O=C(C1CCN(S(=O)(=O)c2cccc3cccnc23)CC1)N1CCc2ccccc21	-	-	-	-	-	2.1
Cc1occc1C(=O)OCC(=O)Nc1ccc(F)cc1	-	-	-	86	-	-
N#CCCCSc1nnc(-c2ccc(Cl)cc2)n1-c1ccccc1	-	-	-	-	50.5	-
CCOc1cc(-c2nc(-c3ccc(OC)cc3)no2)cc(OCC)c1OCC	-	-	-	-	-	-
CC(=O)c1c(C)[nH]c(C(=O)N2CCN(c3ccc(F)cc3)CC2)c1C	-	-	-	71	-	-
Cc1[nH][nH]c(=O)c1C(c1ccc(-c2ccc(Cl)cc2Cl)o1)c1c(C)[nH][nH]c1=O	-	-	-	74.1	-	-
c1ccc(-c2noc(-c3ccc4c(c3)OCO4)n2)nc1	.	-	.	79	92	-
CC1(C)OC(=O)N(Cc2ccco2)C1(C)O (stereo not given)	-	-	-	-	-	-
Cc1ccc(Oc2ccc(NC(=O)CCC(=O)OCC(=O)c3cccs3)cc2)cc1C	-	-	-	-	-	-
O=C1C2C3C=CC(C3)C2C(=O)N1Cc1ccccc1 (stereo not given)	-	-	-	84	-	-
Cn1c(=O)c(C(=S)NC(=O)C2CC2)c(N)n(Cc2ccccc2)c1=O	-	-	-	-	-	-
CCC(C)[C@H](NC(=O)NCc1ccccc1)C(=O)O (stereo not given in full)	-	-	-	-	-	-
N#CC1=C2SCN(c3ccccc3)CN2C(=O)CC1c1ccccc1Cl (stereo not given)	56	-	-	-	61	-
CC(C)C1Oc2ccccc2N(CC(=O)NCCCN2C(C)CCCC2C)C1=O (stereo not given)	-	-	-	-	-	-
CCN(C(=O)CSc1nnc(NC2CCCCC2)s1)C1CCS(=O)(=O)C1 (stereo not given)	-	-	-	-	-	-
CC(C)NS(=O)(=O)c1ccc(OCC(=O)NCCC2=CCCCC2)cc1	-	-	-	56	-	-
Cc1cccc(CN2CCC(C(N)=O)CC2)c1	-	-	-	-	-	-
O=C(CCc1nc(-c2ccccc2)c(-c2ccccc2)o1)OCc1ccc(Br)cc1	-	-	-	58	81	-
CC1=C(C(=O)OC(C)C)C(c2cccs2)N2C(=O)CCSC2=N1 (stereo not given)	-	-	-	50.8	-	-
CC(C)(C)NC(=O)COc1ccc(CNCc2cccs2)cc1	-	-	-	-	-	-
COc1cc(/C=C/c2cc(OC(C)=O)c3ccccc3n2)c(OC(C)=O)c([N+](=O)[O-])c1	-	-	-	75	79	-
SMILES	PLK1 kinase inh	CYP2C19 activ	PLK1 PBD inh	CYP2C19 inh	CYP2C9 inh	CYP2C9 act
O=c1oc2ccccc2c2c1C(c1ccc(Cl)cc1)Nc1ccc3ccccc3c1-2 (stereo not given)	-	-	-	-	-	-
O=C(NC12CC3CC(CC(C3)C1)C2)c1ccc(COc2ccc(Cl)cc2[N+](=O)[O-])o1	-	-	-	-	75	-
CCN(CC)CCCNC(=O)c1nn(-c2cccc(OC)c2)c(=O)c2ccccc12	-	-	-	-	-	-
O=C(c1ccc(C(=O)N2CCOCC2)nc1)N1CCOCC1	-	-	-	-	-	-
CSc1nc(C)c(CCOCc2ccccc2)c(=O)[nH]1	-	-	-	69.1	-	-
COc1ccc(/C=N/NC(=O)C(C)n2nnc3ccccc32)cc1OC (stereo not given)	-	-	-	-	-	-
CCCCC(=O)Nc1ccc(C(=O)Nc2nc(CC(=O)OCC)cs2)cc1	-	-	-	-	68	-
COc1ccc(-n2c(O)c(Cc3ccccc3)c(=O)n3nc(-c4ccccc4)c(=O)cc23)cc1	-	.	-	.	.	.
COc1cc2c(cc1NC(=O)c1ccco1)CCCC2	-	-	-	-	-	-
O=C(COc1ccc(S(=O)(=O)NC2CCCCC2)cc1Cl)NCc1cccnc1	-	-	-	-	98	-
COc1ccccc1OCC(=O)Nc1ccc(C(N)=O)cc1	-	-	-	-	-	-
O=C(CN(c1ccc(F)cc1)S(=O)(=O)c1ccc2c(c1)OCCO2)NCC1CCCO1 (stereo not given)	-	-	-	-	-	-
COc1ccc(C(=O)NCc2cccnc2)cc1Br	-	-	-	-	72	-
C=CCn1c(-c2cccnc2Cl)nc2cc(Cl)c(Cl)cc21	-	-	-	-	57	-
CCOC(=O)CCSc1nc2c(c(C(F)(F)F)c1C#N)CCC2	-	-	-	77.6	67.2	-
Cc1ccc2c(c1)NCC(C(=O)NC1CCCCC1)O2 (stereo not given)	-	-	-	59	-	-
O=C(c1cnn2c1NC(c1ccc(Br)cc1)CC2C(F)(F)F)N1CCN(C23CC4CC(CC(C4)C2)C3)CC1 (stereo not given)	-	.	-	.	.	.
Cc1cc(C)nc(SCc2nnc(SCC(=O)Nc3ccc(C)c(C)c3)n2Cc2ccco2)n1	-	-	-	-	-	-
Cc1nc2ccccc2c(=O)n1NC(=O)c1ccc(F)cc1Cl	-	-	-	-	81	-
COc1cccc(N=C2SC(C(=O)Nc3ccc(F)cc3)CC(=O)N2C)c1 (stereo not given)	-	-	-	83	99	-
Cc1cc(C)n(-c2nc(C)nc3sc4c(c23)CCC(C)C4)n1 (stereo not given)	-	-	-	-	-	-
COC(=O)Sc1nc(N2CCOCC2)c2c(c1C#N)CC(C)(C)OC2	-	-	-	62	83	-
Nc1nnc(CSCc2ccc(F)cc2)s1	.	-	.	-	-	-
COc1ccc(-c2nc(Cn3c(SCc4ccc(C)cc4)nc4ccncc43)c(C)o2)cc1OC	-	-	-	53	53	-
O=C(c1cnc(-c2ccccc2)s1)c1ccc(Cl)cc1Cl	-	-	-	57	-	-
CCCC(=O)NCCCc1nc2ccccc2n1C(C)C	-	-	-	-	-	-
Cc1cc(=O)[nH]c(SCC(=O)c2ccccc2)c1C#N	.	-	.	-	85	-
Cc1cc(S(=O)(=O)Nc2ccc(N(C)C)cc2)c(C)s1	-	-	-	100	100	-
Cc1nnc2ccc(N3CCOCC3)nn12	-	-	-	-	-	-
O=C(c1noc2c1CCCC2)N1CCN(Cc2ccccc2)CC1	-	-	-	97	-	-

Screening results from PubChem BioAssay.
